Test results from PubChem BioAssay (NCI).
About 83,000 compounds went through this panel and 20% of them were active in at least one assay; those are over-represented in the sample as a whole.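 Cell lines were cultured in 96-well plates, exposed to a single compound concentration, and assessed for percent growth 48 hours later.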 Activity calls are given as the source filed them.

These compounds were tested on UO-31 renal (assay: NCI-60 one-dose screen, 48 h (100 = growth as untreated, 0 = no growth, -100 = all killed)). Details: 10 µM unless noted.
Description: Growth inhibition of the UO-31 human tumor cell line is measured as a screen for anti-cancer activity. Cells are grown in 96 well plates and exposed to the test compound for 48 hours. Compounds are tested at a single concentration, which is 10^-5 M for most compounds. The reported endpoint is percent growth (GI% or GIPRCNT), where numbers from 0 - 100% represent growth inhibition, and numbers from -100% - 0 represent cell death. For example, a value of 40 represents 60% growth inhibition. A value of 0 means no net growth occurred over the course of the experiment. A value of -40 indicates 40% of cells at the beginning of the experiment died by the end of the experiment. A value of -100 means all cells are dead at the end of the experiment.
NCI-60 Human Tumor Cell Lines Screen was performed using the standard one-dose NCI protocol, which is described in more detail at https://dtp.cancer.gov/discovery_development/nci-60/default.htm.
Compounds with GIPRCNT values below 10 were considered active. Activity score was based on GIPRCNT using the following formula: […]
Score is 0 for GIPRCNT values of 100 or above, 50 for GIPRCNT values of 0, and 100 for GIPRCNT values of -100.
O=C(N=Nc1c(O)[nH]c2ccccc12)Nc1ccc(F)cc1 was tested, and the growth was 72.8% (inactive). For CCCCNc1nnc2n(Cc3ccccc3)c(=O)c3c4c(sc3n12)CCCC4, the growth was 34.2% (inactive). For Fc1cccc(-c2ccc3c(c2)C2(CCNCC2)CN3)c1, the growth was 88.2% (inactive). CCN1CCN(C(=O)[C@]23CC[C@@H](C)[C@H](C)[C@@H]2C2=CC[C@@H]4[C@@]5(C)C/C(=C/c6cccnc6)C(=O)C(C)(C)[C@@H]5CC[C@@]4(C)[C@]2(C)CC3)CC1 was tested, and the growth was 10.5% (inactive). Cc1nc2sc(C(=O)Nc3cccc(Br)c3C)c(N)c2cc1C(O)c1ccccc1 (stereo not given) was tested, and the growth was 30.9% (inactive). With Oc1c(CN2CCOCC2)cc(COCc2ccccc2)c2cccnc12 the growth was 6.45% (active). In the case of C/C(Cc1ccc(Cl)cc1)=C(\c1ccc(OCCCN(C)C)cc1)c1ccc(OC(=O)Cc2ccccc2)cc1, the growth is reported as 96% (inactive). CN(CCCNC(=O)CCOCCOCCOCCNC(=O)Cc1ccc2ccc3cccc4ccc1c2c34)CCCNc1cc(-c2ccc3ccccc3c2)nc2ccccc12 was tested, and the growth was -73.4% (active). In the case of Cc1ccc(C(=O)Nc2cccc(C#Cc3cccc4[nH]nc(N)c34)c2)cc1C(F)(F)F, the growth is reported as 36.7% (inactive). COc1ccc(/C=C2\CN(C(=O)C(Cl)Cl)C/C(=C\c3ccc(OC)cc3)C2=O)cc1 was tested, and the growth was -97.8% (active). For CC1=CCC(OC(=O)C(C)(C)CC(O)(C(C)O)C(O)C2(C)C=CC(Cc3ccc(C(C)C)cc3)(C(C)C)CC2)(C(C)C)CC1 (stereo not given), the growth was 81.5% (inactive). For COc1ccc(/C(C)=C(/c2ccc(OCCCN(C)C)cc2)c2ccc(OC(=O)c3ccccc3)cc2)cc1, the growth was 45.1% (inactive). In the case of COc1cnc2c(c1)C(=O)c1c-2n(CCCCl)c(=O)c2ccncc12, the growth is reported as 41.4% (inactive). CC1(C)CC[C@]23CC[C@]4(C)[C@H](CC[C@@H]5[C@@]6(C)C/C(=C/c7ccncc7)C(=O)C(C)(C)[C@@H]6CC[C@]54C)[C@H]2[C@H]1OC3 was tested, and the growth was 57.1% (inactive). CCCCNc1cc(-c2cn[nH]c2-c2cc(C)cc(OC)c2)nc(-c2cccnc2)n1 was tested, and the growth was 62.3% (inactive). In the case of O=S(=O)(NCCNc1nccc(-c2c(-c3ccc(F)c(O)c3)nc3sccn23)n1)c1ccc(F)cc1, the growth is reported as 3.56% (active). In the case of COC(=O)c1c2c(n3ccccc13)C(=O)c1ccccc1C2=O, the growth is reported as 35% (inactive). With Ic1ccccc1I the growth was 78.6% (inactive). With CO[C@H]1CC(=O)n2c3ccccc3c3c4c(c5c6ccccc6n1c5c32)C(=O)NC4=O the growth was 71.3% (inactive). With CN1CCN(CCOc2ccc(-c3cnc4c(-c5ccc(F)cc5)cnn4c3)cc2)CC1 the growth was 32.3% (inactive). With N#Cc1cccc(C2C3=C(COC3=O)N(CCO)c3cc4c(cc32)OCO4)c1 (stereo not given) the growth was 43.4% (inactive). O=[N+]([O-])c1cc(NS(=O)(=O)c2ccccc2)ccc1NS(=O)(=O)c1ccccc1 was tested, and the growth was 95.8% (inactive). With O=C1Nc2ccccc2/C1=C/c1cccn1C(=O)c1ccc(Cl)s1 the growth was 65.1% (inactive). CCCCCCCC/C=C\CCCCCCCCOc1ccc(CC(=O)NCC[N+]2(C)CCOCC2)cc1 was tested, and the growth was 93.5% (inactive). In the case of O=C(C1=Cc2cc3ccccc3n2Cc2cnnn21)c1ccc(O)cc1, the growth is reported as 63.1% (inactive). O=C(CSc1nc(-c2ccccc2)cc(=O)[nH]1)Nc1nc(-c2ccccc2)cs1 was tested, and the growth was 65.2% (inactive). With N#Cc1c(-c2ccccc2)nc(SCc2nnc(-c3ccc(Cl)cc3)o2)[nH]c1=O the growth was 74.6% (inactive). O=S(=O)(Oc1ccc(Br)cc1)c1ccc(Cl)cc1 was tested, and the growth was 82.3% (inactive). COc1ccc(/C=C/C(=O)c2cc3c(N)c(C(=O)Nc4cccc(Cl)c4C)sc3nc2C)cc1 was tested, and the growth was 22.9% (inactive). For NS(=O)(=O)c1ccc(-c2cc(-c3nnc(SCC(=O)Nc4ccc(C(=O)/C=C/c5ccc(Cl)cc5)cc4)n3-c3ccccc3)c3ccccc3n2)cc1, the growth was 84% (inactive). In the case of COc1ccc(C(O)c2cc3c(N)c(C(=O)Nc4cccc(Cl)c4C)sc3nc2C)cc1 (stereo not given), the growth is reported as 17.9% (inactive). In the case of N#C/C(=C\c1ccc(-c2cccc(C(F)(F)F)c2)o1)c1ccccc1, the growth is reported as 68.7% (inactive). In the case of O=C1/C(=C2\SC(=S)N(C3CC3)C2=O)SC(=S)N1C1CC1, the growth is reported as 77.4% (inactive). For COc1ccc(NC(=O)Nc2ccc(OCCCCCC(=O)NO)cc2)cc1, the growth was 87.4% (inactive). For CCNC(=O)Oc1ccc(/C(=C(/CC)Cc2ccccc2)c2ccc(OCCN3CCCC3)cc2)cc1, the growth was 83.5% (inactive). In the case of C[C@@H]1O[C@@H](O[C@@H]2C[C@H](c3ccc4c(c3O)C(=O)C3=C(C4=O)[C@@]4(O)C(=O)C[C@](C)(O)C[C@@]4(O)C=C3)O[C@H](C)[C@H]2O)CC[C@@H]1O[C@H]1C[C@@H](O)[C@H](O)[C@@H](C)O1, the growth is reported as 82.8% (inactive). For O=C(C1CCCCC1)[C@@H]1[C@]2(C(=O)NC3CCCCC32)[C@@H]2CCCN2[C@@]12C(=O)NC1CCC(Cl)CC12 (stereo not given in full), the growth was -73% [100 µM] (active). For N=C(N)c1ccc(-c2ccc(-c3ccccc3)s2)cc1, the growth was 83.5% (inactive). With Cc1ccc(S(=O)(=O)OCCCOS(=O)(=O)c2ccc(C)cc2)cc1 the growth was 71.3% (inactive). CN(CCC(=O)c1ccccc1)CCC(=O)c1ccccc1 was tested, and the growth was 77.1% (inactive).
